Screens deposited in PubChem BioAssay by several laboratories.
Mdm2-MdmX inh – inhibitors of human Mdm2-MdmX association, primary screen, cell-based, luminescence, split luciferase, SaOS-2, uHTS; AID 485346, 2010; SaOS-2 split-luciferase Mdm2/MdmX complementation; inhibition, % at 8 µM; 330,000 tested, 3% active;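 active means inhibition of at least 50% at 8 µM in the primary screen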
PAX8 inh HTS – inhibitors of PAX8-driven TPO luciferase reporter, primary screen, RMG-I cells, single concentration; 360,000 tested, 1.2% active; inhibition, % at 12.6 µM; SteadyGlo, 24 h;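 active means mean replicate inhibition at least 60% with every replicate also reaching 60%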;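 further: luciferase light reporting Pax8 driven TPO promoter activity; plate controls were median of neutral control wells for no effect and mitoxantrone controls for full effect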
Gli-Sufu antag – Gli-Sufu pathway antagonists, primary screen, luciferase luminescence, Sufu-KO-LIGHT cells, uHTS | 340,000 tested, 0.74% active | inhibition, % at 5 µM | Sufu-KO-LIGHT fibroblasts, Gli luciferase reporter luminescence;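 active means inhibition above about 55%, limit read from the data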;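 further: 0% = DMSO-treated cells and 100% = wells with medium but no cells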
Beta cell apopt – inhibitors of cytokine-induced beta cell apoptosis, primary screen, luminescence. INS-1E cytokine-induced death, ATP luminescence, 48 h; percent of positive-control rescue, neutral wells zero. protection from apoptosis, % (no concentration beside the values). 300,000 tested, 0.8% active. AID 435005, 2010;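 active means Every replicate reaches about 75%, or at least half do and their mean reaches it too, limit read from the data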;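 further: 0% = cytokine-treated negative control wells and 100% = positive control rescue; higher means more ATP so stronger rescue from cytokine killing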
CSC inhib – cancer stem cell viability inhibitors, primary screen, luminescence; cancer stem cell-like cells viability; inhibition, % at 7.5 µM; 300,000 tested, 1.1% active; in the data active means inhibition above about 75%; tested in HMLE shEcad cells
Shn3 3UTR inh – reduction of Shn3 3'UTR firefly luciferase signal, primary screen, Schnurri-3 inhibitor project, cell-based, Clone20 osteoblasts, set 2. inhibition, % at 12.5 µM. Clone20 osteoblast Shn3 3'UTR firefly luciferase, 24 h. 360,000 tested, 0.52% active;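 active means mean inhibition of at least 75% with every replicate also reaching 75%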;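 further: 0% = median of neutral control wells and 100% = pilot-screen positive control compound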
The depositor's hits bear a star; ? = inconclusive; . = no result shown; + = active, no number. Sampled rows, rich in hits. Any-hit rate of the full collection: about 4%.

SMILES	Mdm2-MdmX inh	PAX8 inh HTS	Gli-Sufu antag	Beta cell apopt	CSC inhib	Shn3 3UTR inh
COC(=O)C(CC#Cc1ccc2c(c1)[C@]1(C(=O)N2)[C@H](c2ccccc2OCCO)N2[C@H](c3ccccc3)[C@H](c3ccccc3)OC(=O)[C@H]2[C@@H]1C(=O)N1CCN(c2ncccn2)CC1)C(=O)OC	.	110*	.	.	.	.
Cc1ccc(C(=O)Cn2nnc(-c3cccs3)n2)cc1	-8	-58	-14	-6	-8	.
CC(C)C[C@H]1CNC(=S)N1CC1CCN(CC2CCC(C(C)(C)C)CC2)CC1 (stereo partly drawn)	.	-4	11	.	.	93*
Cc1ccc(S(=O)(=O)Nc2cccc3c2O[C@@H](CN(C)C(=O)NC(C)C)[C@@H](C)CN([C@@H](C)CO)C3=O)cc1	.	-4	.	.	.	.
C[C@@H]1CN([C@@H](C)CO)C(=O)c2cc(NC(=O)c3ccncc3)ccc2O[C@@H](C)CCCCO[C@@H]1CN(C)C(=O)C1CCCCC1	.	-11	.	.	.	.
CC(/C=N/n1c(C2CCCCC2)n[nH]c1=S)=C\c1ccccc1	9	11	-4	17	98*	-17
COc1ccc2c(c1)c(=O)oc1cc(OCC(=O)NC3CCCCC3)ccc12	12	.	7	2	-3	2
Cc1sc2ncnc(N/N=C/c3ccccc3O)c2c1C	.	5	.	85*	105*	86*
O=C(C1CCC1)N1C[C@@H]2[C@H](c3ccccc31)[C@@H](CO)N2C(=O)Cc1ccccn1	.	-2	.	.	.	.
COc1ccc(S(=O)(=O)Nc2ccc3c(c2)C(=O)N([C@H](C)CO)C[C@H](C)[C@@H](CN(C)C(=O)NC(C)C)OCCCC[C@H](C)O3)cc1	.	-1	.	.	.	.
Cc1ccc(S(=O)(=O)CCC(=O)c2ccc(F)cc2)cc1	3	96*	-15	-23	14	73
CN(CCO)c1nc(N)c2c(N)nc3c(c2c1C#N)CC(=O)N3C1CCCC1	-12	.	.	48	-14	.
COc1ccc(CN2CC3(CN(C(=O)Cc4ccncc4)C3)c3c([nH]c4cc(OC)ccc34)[C@H]2CO)cc1	.	8	.	.	.	.
C=CCn1c(SCC(=O)Nc2sccc2C(N)=O)nc2ccccc2c1=O	45	.	12	1	29	66
COc1ccc(Nc2cc(C)nc(NCc3ccccc3)n2)cc1	17	8	36	60	34	89*
Cc1ccc(S(=O)(=O)Nc2ccc3c(c2)CC(=O)N([C@@H](C)CO)C[C@H](C)[C@@H](CN(C)S(=O)(=O)c2ccc(F)cc2)O3)cc1	.	-17	.	.	.	.
COc1cc(/C=C/c2cc[n+](C)cc2)ccc1OCC(=O)Nc1ccc(Cl)c(Cl)c1	49	110*	52	31	.	-16
C[C@@H]1CN([C@@H](C)CO)C(=O)c2ccccc2-c2ccccc2CO[C@@H]1CN(C)Cc1ccc(Cl)c(Cl)c1	.	71*	.	.	.	.
Cc1ccc(S(=O)(=O)N(C)C[C@@H]2OCCCC[C@H](C)Oc3ccc(NS(=O)(=O)c4ccc(Cl)cc4)cc3C(=O)N([C@H](C)CO)C[C@@H]2C)cc1	.	74*	.	.	.	.
NC(=O)c1ncn2c(=O)n(CCCl)nnc12	.	81*	.	.	.	.
C[C@H]1CN([C@@H](C)CO)C(=O)c2cc(NC(=O)Nc3cccc4ccccc34)ccc2O[C@H]1CN(C)C(=O)Nc1cccc2ccccc12	.	41	.	.	.	.
Cc1cc(N2CCN(C)CC2)nc2ccc(NC(=S)N3CCN(c4ccc(Cl)cc4)CC3)cc12	35	-24	-10	9	109*	3
COC(=O)c1ccc(/C=C/c2c(-c3ccc(OC)cc3)oc3ccccc23)cc1	32	-28	0	-1	109*	19
CC(/C=N/NC(=O)c1cc(-c2ccccc2)nc2ccccc12)=C\c1ccco1	42	41	6	22	-18	18
Cc1ccc(S(=O)(=O)N(C)C[C@@H]2OCCCC[C@H](C)Oc3ccc(NC(=O)NC4CCCCC4)cc3C(=O)N([C@H](C)CO)C[C@H]2C)cc1	.	18	.	.	.	.
SMILES	Mdm2-MdmX inh	PAX8 inh HTS	Gli-Sufu antag	Beta cell apopt	CSC inhib	Shn3 3UTR inh
Oc1c(Br)cc(Br)cc1/C=N/NC(=S)N[C@H]1CC2C=CC1C2 (stereo partly drawn)	30	2	-40	73	102*	5
COc1ccc(S(=O)(=O)Nc2ccc3c(c2)CC(=O)N([C@@H](C)CO)C[C@@H](C)[C@@H](CN(C)Cc2ccc(-c4ccccc4)cc2)O3)cc1	.	85*	.	.	.	.
CC(=O)NC1C(O)OC(CO)C(O)C1O (stereo not drawn)	13	-1	1	-2	-3	97*
Cc1ccc(S(=O)(=O)N2CCN(CC(=O)Nc3ccc(N4CCOCC4)cc3)CC2)cc1C	22	74*	-14	3	-4	5
Cc1ccc(C2C(/C=C3/SC(=S)NC3=O)=C(c3cccs3)Oc3ccccc32)cc1 (stereo not drawn)	43	.	0	18	108*	22
CC1Cc2cc(S(=O)(=O)N3CCC(C(=O)N(C)Cc4ccco4)CC3)ccc2N1C(=O)C1CCC1 (stereo not drawn)	12	61*	4	9	-4	27
CNC(=O)C[C@@H]1CC[C@H]2[C@@H](COc3ccc(NC(=O)C(C)C)cc3C(=O)N2C)O1	.	-8	.	.	.	.
CN(C)C(=O)C[C@H]1C=C[C@H](NS(=O)(=O)c2ccccc2)[C@H](CO)O1	.	-4	.	.	.	.
CCOCCCNC(=O)/C(C#N)=C/c1ccc([N+](=O)[O-])o1	21	19	2	2	+	98*
O=C(Nc1ccc([N+](=O)[O-])cn1)c1cc(-c2cccc(Br)c2)nc2ccccc12	35	115*	6	10	.	-28
C[C@@H]1CN([C@H](C)CO)C(=O)c2cc(NC(=O)Nc3ccc(C(F)(F)F)cc3)ccc2O[C@@H](C)CCCCO[C@H]1CN(C)Cc1ccccc1	.	113*	.	.	.	.
CN(N=Nc1nc[nH]c1C(N)=O)C1CCCCC1	.	100*	.	.	.	13
COc1ccccc1-c1ccc(OCCCN2CCC(C(O)(c3ccccc3)c3ccccc3)CC2)cc1	.	96*	.	.	.	.
O=C1C2C3C=CC(C3)C2C(=O)N1c1cccc(-c2nc3ccccc3o2)c1 (stereo not drawn)	17	.	15	-6	-8	-26
O=S(=O)(/C(=C/c1ccc(C(F)(F)F)cc1)c1nc2ccccc2[nH]1)c1ccccc1	.	115*	-18	100*	101*	39
O=C(NCc1ccccc1)C(=O)Nc1nc(C23CC4CC(CC(C4)C2)C3)cs1	4	19	-2	35	30	49
C[C@H]1CCCCO[C@H](CN(C)C(=O)Nc2ccc(C(F)(F)F)cc2)[C@@H](C)CN([C@@H](C)CO)C(=O)c2cc(NC(=O)Nc3ccccc3)ccc2O1	.	81*	.	.	.	.
Cc1cc(/C=C2/SC(=S)N(c3cccc(C(F)(F)F)c3)C2=O)c(C)n1-c1cccnc1	38	.	71*	.	53	?
COc1ccc(-c2ccc([C@H]3[C@@H](CO)N4CCCCN(C(=O)c5ccc(F)cc5)C[C@@H]34)cc2)cc1	.	4	.	.	.	.
CCC(=O)Nc1ccc2c(c1)C(=O)N(C)[C@@H]1CC[C@H](CC(=O)NC3Cc4ccccc4C3)O[C@@H]1CO2	.	12	.	.	.	.
